# In ChEMBL document CHEMBL3988442, “University of Dundee, Small-Polar-MMV Screening Library” (2021):
# About 960 (1.5%) of roughly 66,000 compounds showed an effect of 50% or more. Many of the other results were omitted from the sample, so strong results are more common in it than they were.
# Tested on: Trypanosoma brucei
# Test: Trypanosoma brucei 72 hour study
# Assay type: functional, organism-based
# Design: scale not given: in the data most compounds retested in dose-response had high values
smiles,measurement,setting,value
CC1(C)CC(N(Cc2ccccc2)Cc2ncc[nH]2)CC(C)(C)N1.O=C(O)CC(O)(CC(=O)O)C(=O)O,Percent Effect,"30.3 µM, […]",10.45%
CCN1CCN(C)C2(CCN(Cc3ccsc3)CC2)C1=O.O=C(O)C(F)(F)F.O=C(O)C(F)(F)F,Percent Effect,"30.3 µM, […]",-66.4%
O=C(O)C(F)(F)F.O=C1COC2(CCN(Cc3ccoc3)CC2)CN1,Percent Effect,"30 µM, 30.03 µM",-33.82%
O=C(O)C(F)(F)F.O=C(c1cnccn1)N1CCCC2(CCN(c3ncccn3)C2)C1 (stereo unspecified),Percent Effect,"30 µM, 30.03 µM",-0.826%
CC(=O)N1CCN(S(=O)(=O)c2ccc(C)c(F)c2)CC1,Percent Effect,"30 µM, 30.03 µM",0.5413%
c1ccc2c(c1)CCN(c1nc(N3CCOCC3)c3nn[nH]c3n1)C2,Percent Effect,"30.3 µM, […]",-17%
Cc1nc(CO[C@@H]2CN(Cc3ccsc3)[C@@H]3COC[C@@H]32)cs1.O=C(O)C(F)(F)F,Percent Effect,"30 µM, 30.03 µM",-15.95%
CCOCCCC(=O)NCc1cn2cc(Br)ccc2n1,Percent Effect,"30 µM, 30.03 µM",54.92%
CCOCCOC(C)C(=O)NCc1cn2cc(Br)ccc2n1 (stereo unspecified),Percent Effect,"30 µM, 30.03 µM",14.67%
CC(C)COCCC(=O)NCc1cn2cc(Br)ccc2n1,Percent Effect,"30 µM, 30.03 µM",-7.155%
OC1(CNCCCN2CCCc3ccccc32)CNCCOC1 (stereo unspecified),Percent Effect,"30.3 µM, […]",12.14%
OC1(CNCCCN2CCc3ccccc32)CCNC1 (stereo unspecified),Percent Effect,"30.3 µM, […]",99.09%
OC1(CNCCN2CCCc3ccccc32)CCNC1 (stereo unspecified),Percent Effect,"30.3 µM, […]",6.012%
Cl.O=C(CCn1c(C(F)(F)F)cc2cccnc21)N1CCOCC1,Percent Effect,"30.3 µM, […]",-52.3%
CN(CCOc1cccc(F)c1)Cc1nc2c(cnn2C)c(=O)[nH]1,Percent Effect,"30.3 µM, […]",-16.26%
Cc1[nH]/c(=N\C(=O)c2csc(NCC(C)C)n2)sc1C,Percent Effect,"30 µM, 30.03 µM",99.84%
Cc1cnc(NC(=O)c2csc(NCC(C)C)n2)s1,Percent Effect,"30 µM, 30.03 µM",4.824%
Cc1cc(O)c(OCC(=O)/N=c2\[nH]c(C)c(C)s2)cn1,Percent Effect,"30 µM, 30.03 µM",-31.23%
Cc1cs/c(=N/C(=O)c2csc(NCC(C)C)n2)[nH]1,Percent Effect,"30 µM, 30.03 µM",86.34%
Cc1cccc(NC(=O)c2csc(NCC(C)C)n2)n1,Percent Effect,"30 µM, 30.03 µM",-6.262%
CC(C)CNc1nc(C(=O)/N=c2\[nH]nc(C(C)(C)C)s2)cs1,Percent Effect,"30 µM, 30.03 µM",-9.789%
O=C(O)C(F)(F)F.O=C(c1cscn1)N1CC[C@@H]2[C@@H]1CCN2C1CCOCC1,Percent Effect,"30.3 µM, […]",-53.41%
O=C(O)C(F)(F)F.O=C(c1ccccn1)N1CCc2ncc(Cn3cccn3)n2CC1,Percent Effect,"30.3 µM, […]",-7.142%
Cc1ccc(S(=O)(=O)N2C[C@H]3C[C@H](NC(=O)c4cnn(C)c4)[C@H]3C2)cc1,Percent Effect,"30.3 µM, […]",-2.175%
COc1c(CNCc2cccc(Cn3ccnc3C)c2)c(C)nn1C.Cl,Percent Effect,"30.3 µM, […]",-2.374%
same,Percent Effect,"10 mM, 10 mM as filed; unlikely as a test dose",-46.4%
CC(C)c1nc2c(n1C)CCN(Cc1nc(-c3ccoc3)no1)C2,Percent Effect,"30.3 µM, […]",-0.2084%
CC(C)c1nc2c(n1C)CCN(Cc1nc(-c3ccsc3)no1)C2,Percent Effect,"30 µM, 30.03 µM",59.36%
Cn1c(C2CC2)nc2c1CCN(Cc1nc(-c3ccsc3)no1)C2,Percent Effect,"30.3 µM, […]",-7.992%
COc1ccc(CN(C)[C@@H]2COC[C@H]2c2ccc(F)cc2)c(OC)c1.O=C(O)CC(O)(CC(=O)O)C(=O)O,Percent Effect,"30.3 µM, […]",4.622%
Br.CCOc1ccc(N(CC(=O)c2ccccc2)C2=NCCCCC2)cc1,Percent Effect,"30 µM, 30.03 µM",25.81%
COc1ccccc1CN1C[C@@H]2CN(C(C)=O)CCO[C@@H]2C1.O=C(O)C(F)(F)F,Percent Effect,"30.3 µM, […]",-77.53%
CN(Cc1nc(N2CCCC2)ncc1-c1ccncc1)C(=O)C(C)(C)C.Cl,Percent Effect,"30.3 µM, […]",34.69%
O=C(N[C@@H]1CCCNC1)C1(Oc2ccc(Cl)cc2)CCNCC1,Percent Effect,"30 µM, 30.03 µM",-80.08%
CN(Cc1ccncn1)C(=O)C1(Oc2ccc(Cl)cc2)CCNCC1,Percent Effect,"30.3 µM, […]",-35.89%
CN(C)C(=O)C1(Oc2ccc(Cl)cc2)CCNCC1,Percent Effect,"30.3 µM, […]",-28.66%
CN(Cc1ccoc1)C(=O)C1(Oc2ccc(Cl)cc2)CCNCC1,Percent Effect,"30.3 µM, […]",99.82%
Cc1ccc(OC2(C(=O)NC(C)Cc3ccncc3)CCNCC2)cc1 (stereo unspecified),Percent Effect,"30 µM, 30.03 µM",-4.697%
Cc1ccc(OC2(C(=O)N(C)Cc3ccoc3)CCNCC2)cc1,Percent Effect,"30.3 µM, […]",91.09%
CC(C)CN1CCC2(CCN(Cc3ccsc3)CC2)C1=O,Percent Effect,"30.3 µM, […]",2.917%
CC(C)CNC(=O)N1CCC2(CC1)OC(C(N)=O)Cn1ccnc12.O=C(O)C(F)(F)F (stereo unspecified),Percent Effect,"30.3 µM, […]",-37.34%
COCC[C@]1(O)CCN(Cc2nnc(C)s2)C[C@H]1C,Percent Effect,"30.3 µM, […]",-14.31%
O=C(O)C(F)(F)F.O=C(c1cccnc1)N1CCCC2(COCCN(c3ccccc3)C2)C1 (stereo unspecified),Percent Effect,"30.3 µM, […]",-43.99%
Cc1ccc(CN2CC[C@@H](O)[C@@H]2Cc2cnn(C)c2)o1.O=C(O)C(F)(F)F,Percent Effect,"30.3 µM, […]",-387.9%
CNC(=O)C1(CCCc2ccncc2)CCCCN1.Cl (stereo unspecified),Percent Effect,"30.3 µM, […]",-5.403%
COCCOC1CCN(C(C(=O)O)c2ccc(OC)c(F)c2)CC1 (stereo unspecified),Percent Effect,"30.3 µM, […]",-2.66%
O=C(O)c1cc(/C=C/c2cccc3ccccc23)ncn1,Percent Effect,"30 µM, 30.03 µM",18.14%
Cn1ccnc1CN1CCC2(COCCN(Cc3ccsc3)C2)C1 (stereo unspecified),Percent Effect,"30 µM, 30.03 µM",61.78%
Cn1ccnc1CN1CCC2(CC1)COCCN(c1ncccn1)C2,Percent Effect,"30.3 µM, […]",7.51%
Cn1ccnc1CN1CCC2(COCCN(S(=O)(=O)C3CC3)C2)C1 (stereo unspecified),Percent Effect,"30.3 µM, […]",11.66%
Cc1noc(CN2C[C@H]3CC[C@@H]2CN(C2Cc4ccccc4C2)C3)n1,Percent Effect,"30 µM, 30.03 µM",16.7%
CC(=O)Nc1nc(C2CCN(C(=O)c3cccnc3)CC2)cs1,Percent Effect,"30 µM, 30.03 µM",31.28%
Cc1noc(C)c1CN1CCc2ncnc(-c3ccc(F)cc3)c2CC1.O=C(O)C(F)(F)F,Percent Effect,"30.3 µM, […]",-81.82%
Cc1ccc(S(=O)(=O)NCCNc2cc(-n3cccc3)ncn2)c(C)c1,Percent Effect,"30.3 µM, […]",53.4%
O=S(=O)(NCCNc1cc(-n2cccc2)ncn1)c1cccs1,Percent Effect,"30.3 µM, […]",16.28%
CCS(=O)(=O)NCCNc1cc(-n2cccc2)ncn1,Percent Effect,"30.3 µM, […]",14.19%
CNC(=O)CN1CCCC12CCN(C(=O)c1cccc(F)c1)CC2.O=C(O)C(F)(F)F,Percent Effect,"30.3 µM, […]",-1.054%
O=C(NCc1ccco1)[C@H]1C[C@@H]2CCN(c3nncs3)C[C@H]2O1.O=C(O)C(F)(F)F,Percent Effect,"30.3 µM, […]",-27.54%
COc1cc2nc(NCc3cc(C)on3)nc(N)c2cc1OC,Percent Effect,"30.3 µM, […]",-6.228%
COc1cc2nc(NCc3scnc3C)nc(N)c2cc1OC,Percent Effect,"30.3 µM, […]",86.68%
COc1ccccc1NCC(=O)NCc1scnc1C,Percent Effect,"30 µM, 30.03 µM",-18.47%
